Sampled rows, rich in hits. Any-hit rate of the full collection: about 1.2%.
miR-122 sensor: miR-122 Renilla sensor signal increase in Huh7, primary screen, miR-122 inhibitor project, cell-based, single point, plate reader; Huh7 miR-122 Renilla luciferase sensor, 48 h; neutral wells = 0, positive control = 100; AID 602342, 2012; 340,000 compounds, 0.3% hits; activation (reporter increase), % at 12.5 µM;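 active = mean replicate activation score at least 90 and every replicate individually at or above 90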;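 also: higher luciferase means less miR-122 activity so hits act as miR-122 inhibitors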
NSD2 HMT inh: NSD2 histone methyltransferase inhibitors, primary screen, biochemical, AlphaScreen, single concentration, set 2; NSD2 peptide methylation, 120 min; Histone-lysine N-methyltransferase NSD2 (Homo sapiens), O96028; AID 743445, 2014; inhibition, % at 12.5 µM; 310,000 compounds, 0.54% hits; in the data active = inhibition above about 50%
PglD inh: C. jejuni PglD acetyltransferase inhibitors, primary screen, biochemical, DTNB colorimetric, single point; UDP-N-acetylbacillosamine N-acetyltransferase PglD (Campylobacter jejuni); purified PglD enzyme, DTNB colorimetric CoA detection; inhibition, % at 12.5 µM; 360,000 compounds, 0.098% hits; in the data active = inhibition above about 16%, passing the limit was not always enough
C2C12 statin: suppressors of statin myotoxicity in C2C12 myotubes, primary screen, cell-based, single point, plate reader | 330,000 compounds, 0.78% hits | C2C12 myotubes + simvastatin, ATP luminescence, 48 h; scaled: DMSO 0, geranylgeraniol control 100 | rescue of ATP level, % at 7.49 µM | AID 602340, 2012;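 active = mean ATP rescue above about 67%, or every replicate alone reaching that limit, limit read from the data, passing the limit was not always enough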;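 also: myotubes were challenged with 10 µM simvastatin during compound exposure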
Starred values were filed as active, the others as inactive; . = no result shown; ! = not confirmed by another sample; [ ] = dose if it differs, or a comment.

SMILES	miR-122 sensor	NSD2 HMT inh	PglD inh	C2C12 statin
COc1ccc(-c2nc3ccccn3c2NC2CCCCC2)cc1SC1CCCCC1	115*	.	-4	-18
FC(F)(F)c1cccc(NC(=S)NCCc2ccccn2)c1	249*	-1	1	-19
CO[C@H]1CC[C@@H]2CCN(C)C(=O)CC3(CCCCC3)CN(C)C(=O)c3cccc(C#N)c3OC[C@H]1O2	.	.	-1	-3
COc1ccc(S(=O)(=O)NCc2ccco2)c2ccccc12	96*	2	4	12
CCCCc1nc(Cl)c(C#N)c2c1CCCC2	.	-1	.	.
O=S1(=O)C=C(N2CCCCC2)c2ccccc21	-5	4	-1	108*
O=C(COC(=O)c1cccs1)NCc1ccco1	-6	3	-3	131*
COc1cc(S(=O)(=O)N2CCCCCC2)ccc1Cl	36	2	-7	100*
COc1ccccc1NS(=O)(=O)c1cc(NC(=O)Nc2ccccc2)ccc1N1CCCCC1	289*	-3	2	.
CCNC(=O)C[C@H]1CC[C@@H]2[C@H](COc3ccc(NC(=O)Cc4ccccc4)cc3C(=O)N2C)O1	-6[16.7 µM]	.	-1	-1
CCOc1cc(C(=O)Nc2ccc(C)cc2C)ccc1OCC(=O)N1CCCCC1	.	2	.	.
CC(C)(C)n1nnnc1C(c1cccnc1)N(Cc1ccccc1)Cc1cccs1 (configuration not stated)	24	2	-4	-13
CCc1nnc(NC(=O)CSc2nnc(-c3ccc(NS(=O)(=O)c4ccccc4)cc3)o2)s1	-1	0	1	108*
NC(CC(=O)O)c1cccc(OCc2ccccc2)c1 (configuration not stated)	-7	-1	2	66*
CCOC(=O)c1sc(Nc2nc3c(OC)cccc3s2)nc1C	7	-1	-1	106*
CN1CCN(C(=O)C[C@H]2C[C@@H]3c4cc(NC(=O)NC5CCCCC5)ccc4O[C@@H]3[C@H](CO)O2)CC1	-7[16.7 µM]	.	0	-6
COc1ccccc1NS(=O)(=O)c1cc(NC(=O)c2sccc2C)ccc1N1CCCC1	173*	0	.	14
C[C@@H]1CCCCO[C@H](CN(C)Cc2ccncc2)[C@H](C)CN([C@H](C)CO)C(=O)c2cc(NC(=O)c3ccccc3)ccc2O1	-2[16.7 µM]	.	-3	-49
Cc1[nH]nc2c1C(c1ccsc1)C(C#N)=C(N)O2 (configuration not stated)	0	4	-4	141*
COc1ccccc1-c1ccc2n(c1=O)C[C@@H]1[C@@H](CO)[C@H](C(=O)N(C)C)[C@H]2N1C(=O)c1cccnc1	-1[16.7 µM]	.	1	-7
O=C1N(Cc2ccccc2F)c2ccccc2C12OCCCO2	-6	-12	-8	120*
O=C(O)COc1ccc(/C=C/C(=O)c2ccc(C3CCCCC3)cc2)cc1	-2	31	-4	23
CN1C(=O)c2cc(NC(=O)C3CCOCC3)ccc2OC[C@@H]2O[C@@H](CC(=O)NC3CCCC3)CC[C@@H]21	4[16.7 µM]	.	0	5
Cc1ccccc1S(=O)(=O)N1CC[C@@H]2[C@@H](CO)Nc3ccc(-c4ccc(F)cc4)cc3[C@@H]21	157*[16.7 µM]	.	0	-21
CCn1c(N)c(C(=O)N2CCOCC2)sc1=S	3	-1	2	129*
SMILES	miR-122 sensor	NSD2 HMT inh	PglD inh	C2C12 statin
COc1ccccc1S(=O)(=O)N[C@H]1CC[C@H](CCn2cc(C3CC3)nn2)O[C@H]1CO	.	.	-1	1
C[C@H]1CN([C@@H](C)CO)C(=O)c2cccc(NC(=O)C3CCCCC3)c2O[C@H]1CN(C)S(=O)(=O)c1ccc(F)cc1	-6[16.7 µM]	.	-4	-43
Cc1[nH]n(-c2ccccc2)c(=O)c1C(c1ccc(O)c([N+](=O)[O-])c1)c1c(C)[nH]n(-c2ccccc2)c1=O	-3	5	-3	-7
COc1ccccc1NC(=O)c1ccc(S(=O)(=O)NCc2ccco2)cc1	28	13	0	5
CCCCc1nc(N2CCOCC2)c(C#N)c2c1COC(C)(C)C2	-1	-1	4	128*
COc1ccc(N2C(=O)CSC23CCCCC3)cc1	-4	0	5	-36
C[C@@H]1CN([C@@H](C)CO)C(=O)c2cc(NS(=O)(=O)c3ccc(Cl)cc3)ccc2O[C@@H]1CN(C)Cc1ccc(Cl)c(Cl)c1	-12[16.7 µM]	.	-1	11

High-throughput results deposited in PubChem by Broad Institute.
